# Laboratory results reported in the supplement of paper PMC10338343.
# ± gives the standard deviation.
# System: MILI (PIWIL2) piRISC loaded with L1MC piRNA (26 nt)
# Assay: pre-steady-state target cleavage rate (min^-1); guide: L1MC piRNA 5'p-UAACUAAAUACUAUGCAAGCUGUAGG; MIWI and MILI are mouse PIWI proteins and EfPiwi is from a freshwater sponge; tags in brackets are library labels; higher = faster piRNA-guided slicing of the target
# Method in brief: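 The pre-steady-state cleavage rate was calculated from a burst-and-steady-state fit. Data came from Cleave-'n-Seq, in which […] transcribed, DNA-blocked target RNA library was mixed with 1 nM active affinity-purified piRISC carrying one synthetic guide, with or without 500 nM GTSF1 partner protein, in HEPES–potassium acetate buffer at 33 °C for 0–8 or 0–960 min. Uncleaved targets were sequenced and normalised to depth and to weakly complementary targets, three trials were pooled, and k3 was capped at 0.0001 min^-1.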
# [1] = auxiliary factor: 500 nM mouse GTSF1
# [2] = auxiliary factor: none (no GTSF1)
# 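Note: 1 nM active piRISC with 0.1 nM target library at 33 °C single turnover.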
Sequence,pre-steady-state target cleavage rate [1],pre-steady-state target cleavage rate [2]
UCCUGCUACACGAUGCAUAGUAUUUACAAA,0.0504 ± 0.02,
UCCUGGAUGUGCUUCGAUAGUAUUUAGUAA,0.0404 ± 0.011,
UCCUGGAUGUGCUUGCAUAUAUUUAGUUA,0.00444 ± 0.0037,
UCCUGGUACUGCUUGCAUAGAAUUUAGUUA,0.0381 ± 0.017,
UCCUGGAUGAGCUUGCAUAGUAUUUAGGUA,0.166 ± 0.04,
UCCUGCUACAGCUUGCAUAGAAUUUACUUA,0.107 ± 0.031,
UCCUGGAUCAGGUUGCAUAGUAUUUACUUA,0.117 ± 0.029,
UCCUGGAUGUCCUUGCAUAGUUUAUAGUUA,0.0111 ± 0.006,
UCCUCCUACAGCUUGCAUAGAUAUUAGAAA,0.00453 ± 0.0044,
UCCUCCUACAGCUUGCAUAGUUAAUACAAA,0.014 ± 0.0056,
UCCUGGAACAGGAAGCAUAGUAUUUAGAAA,0.049 ± 0.011,
UCCUGCAACAGCUUGCAUAGUAUUUACUUA,0.122 ± 0.012,
UCCUGGAUGUCCAUGCAUAGAAUUUAGUUA,0.0111 ± 0.0048,
UCCUGGAUGUCGAACCAUAGUAUUCAGUUA,< 0.0001,
UCCUGGAUGAGCUUGCAUAGAAUUAAGUUA,0.00512 ± 0.0037,
UCCUGCUACACCUUGCAUAGUAUUUAGAAA,0.169 ± 0.036,
UCCUGGAUGUCGAACGUAUCUAAUUUAGUUA,,< 0.0001
UCCUGGAUCUGCUUGCAUAGUAUUUAGAAA,0.0794 ± 0.019,
UCCUGGAUGUCGAUGCAUAGUCAUUUAGUUA,0.00452 ± 0.004,
UCCUGGAUGUCGUUGCAUAGUAUUUCGUUA,0.0162 ± 0.0076,
UCCUGGAUGUCGAACCAAAGUAAUUAGUUA,,< 0.0001
UCCUGGAACAGCUUGCAUAGUAUAUUCAAA,0.0758 ± 0.022,
UCCUGGAUGUCGAAGCUUAGUAUUUUGUUA,,< 0.0001
UCCUGGAUGUCGAAGCAUAGUAUUUACUUA,0.00488 ± 0.0029,
UCCUGGAUGUGCUUGCAUGUAUUUAGUUA,0.00502 ± 0.0043,
UCCUCCUACAGCUUGCAAUGUAUUUUCAAA,0.0219 ± 0.0065,
UCCUGGAUGUGCUUGCAUAGUAUUUAUUUA,0.0305 ± 0.011,

Sequence,pre-steady-state target cleavage rate [1],pre-steady-state target cleavage rate [2]
UCCUGGAACACGAUGCAUAGUAUUUUCAAA,0.0494 ± 0.017,
UCCUGGAUGUGCUUGGUUAGUAUUUAGAAA,0.00692 ± 0.0045,
UCCUGCUACAGCUUGCAUACUAUUUUCAAA,0.0295 ± 0.01,
UCCUGGAUGUCGUUGCAUAGUAUUUAGCUUA,0.0208 ± 0.0083,
UCCUGGAUGUCGAACCAAAGUAUUUAGAUA,,< 0.0001
UCCUGGUAGAGCUUGCAUAGUAUUUACAAA,0.015 ± 0.0066,
UCCUGGAACAGCUUGCAUAGUUAAUAGUUA,0.0282 ± 0.01,
UCCUGGAUGUCCUUGCAUAGUAUUUUCUAA,0.0134 ± 0.0068,
UCCUGGUACAGCUUGCAUAGAAUAUAGUUA,0.102 ± 0.028,
UCCUGGAUGUGCUUGCAUAGAAUUUAGUUA,0.0203 ± 0.0071,
UCCUGGAACAGCUUGCAUAGAAUUAAGUUA,0.051 ± 0.014,
UCCUGGAUGUCCUAGCAUAGUAUUUAGUAA,0.143 ± 0.031,
UCCUGGUACACCUUGCAUAGUAUUUACAAA,0.046 ± 0.018,
UCCUGGAUGUGCUUGCAAAGUAUUUAGAUA,0.0284 ± 0.008,
UCCUGGAUCAGCUAGCAUAGUAUUUUCAAA,0.0498 ± 0.013,
UCCUCCUACAGCUUGCAUAGUAUUUACAAA,0.197 ± 0.04,
UCCUGCUACAGCUACGAUAGUAUUUAGAAA,0.0517 ± 0.019,
UCCUGGAUGUCGAACGUUAGAUUUUAGUUA,,< 0.0001
UCCUGGAUGUGCUUGCAUACAUAAAUCAAA [g12:g20:cont:t1A],,< 0.0001
UCCUGGAUGACGAUGCAUAGUAUUUAGAAA,0.139 ± 0.035,
UCCUGGAACACGAUGCAUAGUAUUUACAAA,0.0623 ± 0.018,
UCCUGGAUGUCGAAGCGUAGUAUUUAGUUA,0.00313 ± 0.0025,
UCCUGGUACAGGUUGCAUAGUAUUUAGAAA,0.043 ± 0.013,
UCCUGGAUGUCGAACGUUAGUAUUUAGUUA,< 0.0001,
UCCUGGAACAGCUUCGAUAGUAUUUAGAAA,0.0923 ± 0.021,
UCCUGGAUGUCGAACCAUAGUAUUUAGUUU [g2:g15:cont:t1U],0.00385 ± 0.0021,
UCCUGGAUGUGCUUGCAAAGUAUUUUGUUA,0.0179 ± 0.0057,
